# This is one part of a sample in which the strongest signals are shown more often than they occur.
# B1: TAL6-4LysM (Trichoderma atroviride) (protein)
# chain: AADSIPSISPTGIITPTPTQSGMVSNCNKFYDVHSNDGCSAIASSQHVDLSSLYKWNPAIKTDCSGLQASVYVCIGILTTSMSTTSKLPTTTSKPSTTSKPPTGITTPTPTQSGMVKNCNKFYDVHSGDGCSAIASSQKVNLSSFYLWNPAVKTDCSGLQASVFVCIGTLTTSMSTTTSKLPTTTSKPSTTSKPPTGIITPTPTQNGMVKNCNKFYDVHSGDGCSAIASSQKVNLSSFYLWNPAVKTDCSGLQASVFVCVGTATTTTAAGITTPTPTQSGMVSGCNKFYDVHAGDGCSAIASSQKIALSSLYKWNPAVKTDCSGLQASVYICIGVGNAAAARVTGALEQKLISEEDLNSAVDHHHHHH
# Tests used:
# Assay in all cases: glycan array binding signal (z-score within array); higher = stronger binding
# Settings in all cases: glycan notation: IUPAC condensed, linker removed
# [1] = molecular target: Fuc(a1-2)Gal(b1-3)GalNAc(b1-3)Gal
# Method in brief: (§1)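 Glycan array data came from 3228 arrays in the Consortium for Functional Glycomics database, and only arrays with an available protein sequence were kept. Glycan names were put into IUPAC-condensed notation, and columns mapping to the same glycan were averaged. The binding signal is a within-array Z-score, averaged across arrays of one protein sequence run at different concentrations or buffers and across linkers. A negative Z-score can be read as non-binding.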
# [2] = molecular target: Fuc(a1-2)Gal(b1-3)GalNAc(b1-3)Gal(a1-4)Gal(b1-4)Glc
# Method in brief: as §1
# [3] = molecular target: Fuc(a1-2)Gal(b1-3)GlcNAc6S
# Method in brief: as §1
# [4] = molecular target: Fuc(a1-2)Gal(b1-4)GlcNAc(b1-3)Gal(b1-4)GlcNAc
# Method in brief: as §1
# [5] = molecular target: Fuc(a1-2)Gal(b1-4)GlcNAc(b1-3)GalNAc
# Method in brief: as §1
# [6] = molecular target: Fuc(a1-2)Gal(b1-4)[Fuc(a1-3)]GlcNAc(b1-3)Gal(b1-4)[Fuc(a1-3)]GlcNAc(b1-3)Gal(b1-4)[Fuc(a1-3)]GlcNAc
# Method in brief: as §1
# [7] = molecular target: Fuc(a1-2)Gal6S(b1-4)Glc6S
# Method in brief: as §1
# [8] = molecular target: Fuc(a1-2)[Gal(a1-3)]Gal(b1-3)GlcNAc
# Method in brief: as §1
# [9] = molecular target: Fuc(a1-2)[Gal(a1-4)]Gal(b1-4)GlcNAc
# Method in brief: as §1
# [10] = molecular target: Fuc(a1-2)[GalNAc(a1-3)]Gal(b1-4)GlcNAc(b1-3)Gal(b1-4)GlcNAc(b1-3)Gal(b1-4)GlcNAc
# Method in brief: as §1
# [11] = molecular target: Fuc(a1-2)[GalNAc(a1-3)]Gal(b1-4)GlcNAc(b1-3)[Fuc(a1-2)[GalNAc(a1-3)]Gal(b1-4)GlcNAc(b1-6)]GalNAc
# Method in brief: as §1
# [12] = molecular target: Fuc(a1-3)[Gal(b1-4)]Glc6S
# Method in brief: as §1
# [13] = molecular target: Fuc(a1-3)[Gal(b1-4)]GlcNAc(b1-3)GalNAc
# Method in brief: as §1
# [14] = molecular target: Fuc(a1-3)[Gal(b1-4)]GlcNAc(b1-6)GalNAc
# Method in brief: as §1
# [15] = molecular target: Fuc(a1-3)[GalNAc(b1-4)]GlcNAc
# Method in brief: as §1
# Gal(a1-4)GlcNAc = molecular target: Gal(a1-4)GlcNAc
# Method in brief: as §1
# Gal(b1-2)Gal = molecular target: Gal(b1-2)Gal
# Method in brief: as §1
# Gal(b1-3)Gal(b1-4)GlcNAc = molecular target: Gal(b1-3)Gal(b1-4)GlcNAc
# Method in brief: as §1
# [16] = molecular target: Gal(b1-3)GalNAc(a1-3)[Fuc(a1-2)]Gal(b1-4)Glc
# Method in brief: as §1
# [17] = molecular target: Gal(b1-3)GlcNAc(b1-3)GalNAc
# Method in brief: as §1
# Gal(b1-3)GlcNAc6S = molecular target: Gal(b1-3)GlcNAc6S
# Method in brief: as §1
# [18] = molecular target: Gal(b1-3)[GlcNAc(b1-6)]GalNAc
# Method in brief: as §1
# Gal(b1-4)Glc6S = molecular target: Gal(b1-4)Glc6S
# Method in brief: as §1
# [19] = molecular target: Gal(b1-4)GlcNAc(b1-2)Man(a1-3)[GlcNAc(b1-4)][Gal(b1-4)GlcNAc(b1-2)Man(a1-6)]Man(b1-4)GlcNAc(b1-4)GlcNAc
# Method in brief: as §1
# [20] = molecular target: Gal(b1-4)GlcNAc(b1-2)[Gal(b1-4)GlcNAc(b1-4)]Man(a1-3)[Gal(b1-4)GlcNAc(b1-2)Man(a1-6)]Man(b1-4)GlcNAc(b1-4)GlcNAc
# Method in brief: as §1
# [21] = molecular target: Gal(b1-4)GlcNAc(b1-3)Gal(b1-3)GlcNAc
# Method in brief: as §1
# [22] = molecular target: Gal(b1-4)GlcNAc(b1-3)Gal(b1-4)GlcNAc(b1-2)Man(a1-3)[Gal(b1-4)GlcNAc(b1-3)Gal(b1-4)GlcNAc(b1-2)Man(a1-6)]Man(b1-4)GlcNAc(b1-4)[Fuc(a1-6)]GlcNAc
# Method in brief: as §1
# [23] = molecular target: Gal(b1-4)GlcNAc(b1-3)Gal(b1-4)GlcNAc(b1-3)Gal(b1-4)GlcNAc(b1-3)Gal(b1-4)GlcNAc(b1-3)Gal(b1-4)GlcNAc(b1-2)Man(a1-3)[Gal(b1-4)GlcNAc(b1-3)Gal(b1-4)GlcNAc(b1-3)Gal(b1-4)GlcNAc(b1-3)Gal(b1-4)GlcNAc(b1-3)Gal(b1-4)GlcNAc(b1-2)Man(a1-6)]Man(b1-4)GlcNAc(b1-4)GlcNAc
# Method in brief: as §1
# [24] = molecular target: Gal(b1-4)GlcNAc(b1-3)Gal(b1-4)GlcNAc(b1-6)[Gal(b1-3)]GalNAc
# Method in brief: as §1
# [25] = molecular target: Gal(b1-4)GlcNAc(b1-3)[Gal(b1-4)GlcNAc(b1-6)]Gal(b1-4)GlcNAc
# Method in brief: as §1
binder,measurement,setting,value
B1,glycan array binding signal (z-score),[1],-0.335
same,glycan array binding signal (z-score),[2],-1.13
same,glycan array binding signal (z-score),[3],1.83
same,glycan array binding signal (z-score),[4],0.858
same,glycan array binding signal (z-score),[5],-0.49
same,glycan array binding signal (z-score),[6],0.899
same,glycan array binding signal (z-score),[7],-0.234
same,glycan array binding signal (z-score),[8],-0.6
same,glycan array binding signal (z-score),[9],2.32
same,glycan array binding signal (z-score),[10],-0.51
same,glycan array binding signal (z-score),[11],-0.157
same,glycan array binding signal (z-score),[12],0.195
same,glycan array binding signal (z-score),[13],-0.606
same,glycan array binding signal (z-score),[14],-0.062
same,glycan array binding signal (z-score),[15],3.19
same,glycan array binding signal (z-score),Gal(a1-4)GlcNAc,2.59
same,glycan array binding signal (z-score),Gal(b1-2)Gal,0.734
same,glycan array binding signal (z-score),Gal(b1-3)Gal(b1-4)GlcNAc,2.92
same,glycan array binding signal (z-score),[16],-0.473
same,glycan array binding signal (z-score),[17],0.663
same,glycan array binding signal (z-score),Gal(b1-3)GlcNAc6S,3.15
same,glycan array binding signal (z-score),[18],2.39
same,glycan array binding signal (z-score),Gal(b1-4)Glc6S,-0.334
same,glycan array binding signal (z-score),[19],-0.532
same,glycan array binding signal (z-score),[20],3.53
same,glycan array binding signal (z-score),[21],-0.823
same,glycan array binding signal (z-score),[22],-0.014
same,glycan array binding signal (z-score),[23],-0.74
same,glycan array binding signal (z-score),[24],1.17
same,glycan array binding signal (z-score),[25],0.074
